Data reported in PubChem BioAssay (NCI).
About 83,000 compounds went through this panel and 20% of them were active in at least one assay; those are over-represented in the sample as a whole.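 48-hour exposure, single concentration, 96-well plates; percent growth endpoint where 0 means no net growth. Active: below 10.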 A number with no mark means an inactive call. Activity calls are given as the source filed them.

Columns and labels:
Assay in all cases: NCI-60 one-dose screen, 48 h (100 = growth as untreated, 0 = no growth, -100 = all killed)
Conditions in all cases: 10 µM unless noted
HCT-15 colon = system: HCT-15 colon
HT29 colon = system: HT29 colon
SNB-75 CNS = system: SNB-75 CNS
SNB-19 CNS = system: SNB-19 CNS
U251 CNS = system: U251 CNS
PC-3 prostate = system: PC-3 prostate
SK-MEL-5 melanoma = system: SK-MEL-5 melanoma
UACC-62 melanoma = system: UACC-62 melanoma
LOX IMVI melanoma = system: LOX IMVI melanoma
SK-MEL-28 melanoma = system: SK-MEL-28 melanoma
SK-MEL-2 melanoma = system: SK-MEL-2 melanoma
EKVX NSCLC = system: EKVX NSCLC
SN12C renal = system: SN12C renal
UO-31 renal = system: UO-31 renal
TK-10 renal = system: TK-10 renal
ACHN renal = system: ACHN renal
CAKI-1 renal = system: CAKI-1 renal
A498 renal = system: A498 renal
CCRF-CEM leukemia = system: CCRF-CEM leukemia
MOLT-4 leukemia = system: MOLT-4 leukemia

SMILES | growth (HCT-15 colon) | growth (HT29 colon) | growth (SNB-75 CNS) | growth (SNB-19 CNS) | growth (U251 CNS) | growth (PC-3 prostate) | growth (SK-MEL-5 melanoma) | growth (UACC-62 melanoma) | growth (LOX IMVI melanoma) | growth (SK-MEL-28 melanoma) | growth (SK-MEL-2 melanoma) | growth (EKVX NSCLC) | growth (SN12C renal) | growth (UO-31 renal) | growth (TK-10 renal) | growth (ACHN renal) | growth (CAKI-1 renal) | growth (A498 renal) | growth (CCRF-CEM leukemia) | growth (MOLT-4 leukemia)
COc1ccc(-c2c(-c3ccccc3)noc2N)cc1OC | 100% | 101% | 101% | 109% | 98% | 98.8% | 97.3% | 95% | 105% | 112% | 98.5% | 99.7% | 105% | 91.5% | 111% | 133% | 110% | 123% | 98.1% | 99.3%
Fc1ccc(C2CC(c3cccc(Nc4ccncc4)c3)=NN2c2ccc(Cl)cc2)cc1 (stereo not given) | 3.49% (active) | 2.11% (active) | 78.4% | 87.5% | 8.99% (active) | 49.4% | 82.8% | 99.6% | -67.1% (active) | 53.4% | 101% | 84.7% | 68.5% | 52.9% | 84.6% | 75.6% | 43.6% | 78% | 42.6% | 24%
Clc1ccc(C2CC(c3cccc(Nc4ccncc4)c3)=NN2c2ccc(Cl)cc2)cc1 (stereo not given) | -71.6% (active) | -5.47% (active) | 70.7% | 67.8% | -49.7% (active) | 17% | 33.8% | 98% | -97.2% (active) | -92.3% (active) | 85.8% | 72.3% | 39.6% | 4.62% (active) | 50.5% | -66.6% (active) | -59.6% (active) | 72.1% | 2.88% (active) | -5.2% (active)
Cc1ccc2[nH]c(=O)cc(-n3nncc3COc3ccc(C=O)cc3)c2c1 | 102% | 105% | 91.2% | 102% | 102% | 97.8% | 101% | 93.7% | 99.6% | 113% | 101% | 103% | 106% | 62.9% | 109% | 98.9% | 87.8% | 117% | 97.9% | 108%
Cn1c(COC(=O)N2CCCCC2)nc2c(N3CCOCC3)nc(-c3ccccc3)nc21 | -43% (active) | -33.4% (active) | -85.4% (active) | 17.7% | -70.9% (active) | -57.5% (active) | -95.6% (active) | -92.7% (active) | -90.4% (active) | -96.8% (active) | -79.6% (active) | -59.4% (active) | -86.1% (active) | -99.3% (active) | -86.2% (active) | -100% (active) | -88% (active) | -21.7% (active) | -6.4% (active) | -5.2% (active)
COc1ccc(-c2cnnc3c(-c4cccc(C(F)(F)F)c4)cnn23)cc1 | 68.3% | 63.6% | -26.9% (active) | 50.4% | 17.5% | 63.2% | 5.82% (active) | 62.6% | 75.4% | 56.1% | 54.6% | 30.6% | 49.8% | 57.6% | 21% | 14.9% | -31.8% (active) | 78.6% | 61.2% | 89.2%
Cc1c2c(cc[n+]1Cc1ccc(F)cc1)c1ccc(OCc3cccc(F)c3)cc1n2Cc1cccc(F)c1 | 54.3% | -74.9% (active) | -88.7% (active) | -90.3% (active) | -89.4% (active) | -44.4% (active) | -99.4% (active) | -98% (active) | -82.7% (active) | -91% (active) | -81.3% (active) | -23.5% (active) | -90.5% (active) | 53.9% | -27.8% (active) | 32.2% | 60.2% | -1.04% (active) | -54.2% (active) | -62.4% (active)
COc1ccc(NC(=O)c2sc3nc(C)c(C(=O)CCc4cccc(OC)c4)cc3c2N)cc1 | 46.7% | 67.4% | 65.7% | 73.5% | 78.3% | 79.5% | 61.9% | 63.7% | 75.4% | 83% | 53.2% | 82.8% | 73% | 51% | 85.4% | 95.2% | 71% | 19.2% | 65.4% | 48.1%
COc1ccc(-c2cnc(N)nc2-c2ccc(OC)cc2O)cc1 | 101% | 85.6% | 91.5% | 99.6% | 92.2% | 92% | 104% | 93.4% | 86.1% | 104% | 112% | 96.8% | 98.5% | 70.2% | 99.1% | 87.9% | 86.5% | 99.8% | 82.4% | 77.2%
CN1CCN(c2c(F)cc(NC3=C(Cl)C(=O)c4ncccc4C3=O)cc2F)CC1 | 63.3% | 104% | 87.8% | 101% | 103% | 88.5% | 100% | 100% | 5.89% (active) | 69.8% | 99.2% | 91% | 84.2% | 34.3% | 66.9% | -63% (active) | 62.2% | 88.1% | 5.66% (active) | 0.45% (active)
CN1CCN(c2ccc3nc(-c4cc(C(C)(C)C)c(O)c(C(C)(C)C)c4)[nH]c3c2)CC1 | -35.3% (active) | 6.14% (active) | 58.8% | 73.6% | 16.5% | 58.7% | 74.9% | 63.5% | -37.3% (active) | 57% | 82.5% | 86.4% | 88.2% | 61.3% | 90.5% | 87.3% | 68.6% | 90.5% | 14.5% | 39.6%
COc1ccc(C(O)c2cc3c(N)c(C(=O)Nc4ccc(Cl)cc4)sc3nc2C)cc1 (stereo not given) | 12.3% | -6.54% (active) | -22.5% (active) | 37.2% | 20.2% | 21.4% | 15.4% | 17.3% | 29.2% | 59.6% | 37.1% | 37% | 34.6% | 37% | 42.4% | 35.6% | 25.2% | -5.66% (active) | 8.15% (active) | 15.5%
CCN(CC)S(=O)(=O)c1cccc([N+](=O)[O-])c1 | 107% | 88.4% | 79.9% | 103% | 88.9% | 75.4% | 97.9% | 102% | 97.6% | 108% | 93% | 98.7% | 100% | 82.6% | 90% | 109% | 91.3% | 73.2% | 102% | 105%
COc1c(Cl)cc(Cl)c2ccc(C=C3C(=O)NC(=S)NC3=O)nc12 | 103% | 109% | 95% | 99.2% | 105% | 105% | 101% | 105% | 101% | 103% | 105% | 104% | 100% | 93.2% | 107% | 101% | 91.7% | 93.8% | 105% | 105%
COc1ccc(C(O)c2cc3c(N)c(C(=O)Nc4cccc(OC)c4)sc3nc2C)cc1 (stereo not given) | 15.6% | 2.47% (active) | -2.98% (active) | 36.1% | 9.2% (active) | 16.2% | -35.4% (active) | 23.6% | 30.8% | 59% | 22.6% | 33.8% | 23.6% | 25% | 39.9% | 27% | 24.4% | -17% (active) | 7.53% (active) | 16.3%
Cc1ccccc1-c1cc(Cc2ccc(F)cc2)c(=O)[nH]n1 | 110% | 117% | 101% | 88.2% | 106% | 116% | 98.3% | 99.6% | 98.9% | 118% | 122% | 81.8% | 148% | 70.5% | 122% | 105% | 54.4% | 117% | -50.9% (active) | 58.1%
